# In the supplement of paper PMC6555819:
# System: VDR:RXRa (NR concentration 270 nM, RXRa partner concentration 90 nM)
# Test: PBM binding z-score (relative to random genomic background probes); higher = stronger binding; sequences stand for … in GC…GCGATTGACAGCGTAGAATGAAGG
# Method: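 Protein-binding microarray (Agilent 4x180K custom design, double-stranded 60-nt probes: 5' GC cap, 34-nt variable region, 24-nt constant primer region; full probe sequence given). Purified or IVT nuclear receptor:RXRα heterodimers (3:1 NR:RXRα, mostly 270:90 nM) or homodimers were incubated for 1 h in PBS with 2% milk and no ligand, then detected with Alexa488 antibodies. Fluorescence from o1-orientation probes (~5 replicates averaged) was converted to z-scores against 500 random hg19 background probes. Variable regions are seed direct-repeat (DR0–DR5) sites, all their single-nucleotide variants and half-site ablations.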
row,Sequence,PBM binding z-score
1,CGAACTAGGTCATTGACAGGACGGTGAATAGTAA,1.62
2,ACTAACGGGTCAACGAGGTTATAGCACGCGTATA,7.41
3,TAGCCTAGGTCATGCGGGCCAGGATAGTGTCGGC,2.76
4,AGAATCAGGTTATACGTAGATCAGGGAAGAAAGT,0.368
5,GCTGCTAGGTCAGGGTGGTCAGCTAACGGGTACG,1.25
6,CAAACTAGGTCACCGGAAGGACAAAGTCCGCATG,3.49
7,GCTTACGTGTCAAAGGTTATAGCATGAATAGAAT,2.29
8,CCTATTTGTTGACCATAAGGGCAACCGAAGCTCG,1.09
9,GGTGCTAGGTCAGGTTGGTCAGCTAACGGGTACG,1.25
10,AGTCAAAGTTCATCTAGTTAACGTAAGATATGCT,4.86
11,ACTATTAGTTGATACGAGGGCAACCGATAGGTTG,0.867
12,CGTACTGGGCCATTCAGAGGTCATTGATCATATG,4.27
13,CCTCGGACGACAACAGGAGGTCAGAGCTGCCAGA,1.52
14,TCTATTAGTTGATTATGGCAACCGAAACAGCGGA,1.08
15,ATCTCTAGGTGAGACTCAGTTCAGTGAAGAACGC,0.863
16,CCGACTGGGGCAAAGGGTACCATACTCAGTACGA,0.4
17,CGCCAAAGTTCAAGGTAACGTAACAGAAAGCAGC,3.76
18,GTACCAAGGTGAATAGGACGTTGATGAGTAGGCG,-0.357
19,ATATCTAGGTAAGACTCAGTTCAGTGAAGAACGC,0.941
20,TCATGTAGGTAAATGCTAGGTGAAAGTCCGATCT,0.587

row,Sequence,PBM binding z-score
1,ACAGACAGGTGATGAAAGTAACTCAGGCTATCAT,-0.184
2,AATAGCAGGCCAAGTTTGGGTCACTCAAACAAAG,0.703
3,ATCTTTAGGTAACAAGTTCAGTGAAAGAGAGGAC,1.81
4,CCAAGCAGGCCAGGGTCACTCAAGCATTTCGCTT,2.55
5,CAAACTAGGTAAAGAGGTCAAAGTCCGCTTCCCG,4.92
6,ACTAGCAGGCCAAGTCTGGGTCACTCAAACAAAG,0.77
7,CTTACTGGGCCATTCAGAGGTCATTGATCATATG,4.23
8,AGTCAAAGTTCACTAGGTGACGTAAGATTCAGCT,4.03
9,TAACCTAGGTCATGCGGGCCAGTATAGTGTCGGC,3.55
10,AGAATGAGGTTACCAAAGATCTGGGAAACGCTTG,0.954
11,GGAACGAGGGCAATTTGATAGCAGAGTTTGATGG,0.368
12,GCATATAGGTATTACAAGGTGAAAGTCCGATTGT,0.134
13,ACAACGAGGGCACGCTGAGTTGATAGCAGAGTAG,2.01
14,TCTCGGAGTACACGAAAGGTCAGAGCTCGACATC,3.41
15,GATAAAGGGTCAAGGCCAGAGTACGCGTATTGAT,4.56
16,AGAATGAGGTTATACGGAGATCAGGGAAGAAAGT,1.56
17,GCTAGCAGGCCATTTGGGTTACTCAATGACGGGC,-0.436
18,TCGTGTAGATCAAAGGTTAAGAAAGCCGAAGCCT,1.45
19,GTACCCAGGTGAATAGGTCGTTGATGAGTAGGCG,0.54
20,GCTGCTAGGTCAGGTTGGTCACCTAACGGGTACG,0.967
